High-throughput results: PubChem BioAssay, National Center for Advancing Translational Sciences (NCATS)
AmpC detergent = blocks E. coli AmpC beta-lactamase in detergent assay; P00811; AmpC hydrolysis of nitrocefin, absorbance 480 nm, 0.01% Triton; Potency, µM (highest dose often 114 µM), hits mostly inhibitors; actives 0.041% (n = 370,000); AID 485294; note: nearly all actives have a fitted effect of over 25% in size
Target sequence (P00811 whole entry, looked up): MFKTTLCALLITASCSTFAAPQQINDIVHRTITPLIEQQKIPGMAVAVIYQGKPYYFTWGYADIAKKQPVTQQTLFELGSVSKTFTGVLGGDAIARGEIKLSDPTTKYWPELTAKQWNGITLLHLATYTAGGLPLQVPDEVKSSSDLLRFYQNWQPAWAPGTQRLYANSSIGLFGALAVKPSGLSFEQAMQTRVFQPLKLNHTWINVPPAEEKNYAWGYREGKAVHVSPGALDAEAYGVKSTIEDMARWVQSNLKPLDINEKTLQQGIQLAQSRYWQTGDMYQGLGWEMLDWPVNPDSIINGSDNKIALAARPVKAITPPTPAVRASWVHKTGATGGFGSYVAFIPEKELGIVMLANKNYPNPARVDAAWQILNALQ
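AmpC (5.3 nM in the dispensed reagent) in 20 mM phosphate pH 7.0 with 0.01% (detergent screen) or 0.0001% Triton X-100 was preincubated with compounds for 15 min at room temperature. Nitrocefin was then added from an 800 uM solution, and hydrolysis was followed at 480 nm.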
Sm TGR block = S. mansoni TGR enzyme inhibition; purified TGR, DTNB reduction, TNB absorbance 405 nm; Potency, µM (top dose mostly 114 µM), usual class: inhibitors; actives 3% (n = 360,000); note: nearly all actives have a fitted effect of over 60% in size
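TGR 20 nM + NADPH 100 uM (dispensed conc.), cpd preinc 15 min RT; start with NADPH (500 uM addition) then DTNB (15 mM addition). Kinetic TNB absorbance, 405 nm filter. Four-parameter Hill fit across titration.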
Pf growth 48h = inhibits P. falciparum growth in the first generation, 48 h. P. falciparum luciferase growth in erythrocytes, 48 h. Potency, µM (doses to about 28.7 µM), most hits filed as inhibitors. actives 5.9% (n = 310,000). AID 504832
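Luminescence readout; reporter = integrated firefly luciferase in P. falciparum. RBC culture at 2% hematocrit, 0.1% parasitemia final, 37 C/5% CO2; decreased signal taken as growth inhibition.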
SARS PLpro yeast = inhibitors of SARS-CoV papain-like protease in yeast | actives 0.19% (n = 330,000) | Potency, µM (series often up to 32.9 µM), hits mostly activators | AID 485353 | S. cerevisiae expressing SARS-CoV PLpro, growth rescue; calls by dose curve; note: nearly all actives have a fitted effect of over 55% in size
AmpC no deterg = AmpC beta-lactamase inhibition without detergent. Potency, µM (highest dose often 57.1 µM), usual class: inhibitors. AmpC nitrocefin hydrolysis, absorbance 480 nm, 0.0001% Triton. P00811. AID 485341. actives 0.52% (n = 330,000); note: nearly all actives have a fitted effect of over 20% in size
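20 mM phosphate pH 7.0 + 0.01% (detergent screen) or 0.0001% Triton X-100; 5.3 nM AmpC reagent; cpd preinc 15 min RT; nitrocefin (800 uM stock) to start; A480 q20 s × 4 min; Activity was normalised to no-enzyme and no-compound control wells.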
Pf growth 96h = P. falciparum growth inhibition at 96 hour, primary screen for plastid delayed-death inhibitors; P. falciparum luciferase reporter growth, 96 h; Potency, µM (titrated, usually from 28.7 µM), usual class: inhibitors; actives 6.9% (n = 320,000); AID 504834
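P. falciparum expressing integrated firefly luciferase grown in erythrocytes (2% hematocrit, 0.05% parasitemia final) with compounds for 96 hours at 37 C, 5% CO2. Growth inhibition read as loss of luminescence after adding luciferase detection reagent.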
Hits are given with their value; - = inactive; ? = inconclusive; . = no result given; [ ] = remark or other dose. Hits are enriched below; roughly 12% of the tested compounds scored in any of these assays. Unless noted, calls come from the whole dose curve; as a rule, active = well fitted curve in the direction sought with a large enough effect; inconclusive = small, poorly fitted or top-dose-only effect, or another doubt; inactive = no such curve, though single readings can be large; an effect the other way counts as inactive or inconclusive.

SMILES	AmpC detergent	Sm TGR block	Pf growth 48h	SARS PLpro yeast	AmpC no deterg	Pf growth 96h
CCCN(CC(=O)Nc1ccccc1C)C(=O)/C=C/c1ccc(OCC)c(OC)c1	?	-	9.3µM	-	-	?
O=C(O)CCC(=O)C(=O)O	.	.	-	.	.	-
COc1cc(OC)c(NC(=O)c2cc(C(C)=O)n3ccccc23)cc1Cl	-	-	.	.	.	.
CCC(=O)N1CCc2cc(S(=O)(=O)NCCC(=O)Nc3ccc(C)cc3C)ccc21	-	-	.	.	.	.
Cc1c(Cl)cccc1NC(=O)CSc1ncnc2c1cnn2CCO	-	-	-	-	-	-
FC(F)(F)c1cccc(N2CCN(C(=S)NC3CCCCC3)CC2)c1	-	-	-	-	-	-
COc1cccc(Cn2c(CNC(=O)C(C)C)nc3cccnc32)c1	-	-	.	.	.	.
Cc1ccccc1N1CCN(CCC(=O)Nc2ccc(F)cc2)CC1	-	40µM	-	-	-	-
COc1ccc(-c2cn[nH]c2-c2ccc(O)cc2O)cc1OC	-	-	?	-	-	9.3µM
CNc1oc(Cc2ccccc2)nc1S(=O)(=O)c1ccc(Cl)cc1	-	12.6µM	-	-	-	?
Cc1ccc(C2(C)NC(=O)N(CC(=O)Nc3nc(-c4ccccn4)cs3)C2=O)cc1 (centres undefined)	-	-	2.3µM	-	-	3.3µM
Cc1ccc2cc(CN(CCN3CCOCC3)C(=O)NCc3ccccc3)c(=O)[nH]c2c1C	-	-	?	-	-	?
N[C@@H](CO)c1cn([C@@H](Cc2cc3ccccc3[nH]2)C(=O)N2CCNCC2)nn1	-	-	-	-	-	-
O=C(CN1c2ccccc2S(=O)(=O)c2ccccc21)NCc1ccc(F)cc1	-	-	-	-	-	?
COc1ccc(-c2noc(CN(C)Cc3ccccc3)n2)c(OC)c1OC	-	-	-	-	-	3.7µM
CCOc1ccc2c(c1)/C(=C(\C(Cl)=C(Cl)Cl)[N+](=O)[O-])N2	-	5.62µM	-	-	-	-
Cc1ccc(NC(=O)CSc2nnc(-c3cc4occc4n3C)n2-c2ccccc2C)c(C)c1	-	-	.	.	.	.
CCN(CC(=O)NCc1cccs1)C(=O)COc1cccc(C(F)(F)F)c1	-	-	?	-	-	?
COc1ccccc1/C=C/C(=O)c1ccccc1	-	?	-	-	-	-
CCCN(CCC)S(=O)(=O)c1ccc(C(=O)Nc2nnc(COC)o2)cc1	-	-	15µM	-	-	-
Oc1cc(-c2ccc(N3CCCCC3)nc2)cc2cccnc12	?	-	4.1µM	-	-	2.9µM
Cc1cc(C(=O)N(C)CC(=O)Nc2ccc(Cl)c(C(F)(F)F)c2)no1	?	-	-	-	-	?
CCC(=O)NC(=S)NNC(=O)c1ccc([N+](=O)[O-])cc1	-	-	?	-	-	13.1µM
CCC(c1nnnn1Cc1ccco1)N(Cc1cc2cc(C)cc(C)c2[nH]c1=O)CC1CCCO1 (centres undefined)	-	22µM	?	-	-	-
CCOc1ccc(/C=N/NC(=O)Cc2ccccc2)cc1CN1CC2CC(C1)c1cccc(=O)n1C2 (centres undefined)	-	-	6.6µM	-	-	-
SMILES	AmpC detergent	Sm TGR block	Pf growth 48h	SARS PLpro yeast	AmpC no deterg	Pf growth 96h
C=CCN1CC(c2nc3ccccc3n2CCOc2ccccc2)CC1=O (centres undefined)	-	-	12µM	-	-	-
c1ccc(N2CCN(c3nc(NCc4ccco4)c4ccccc4n3)CC2)cc1	?	-	2.3µM	-	-	2.3µM
COc1ccc(-n2cc(CNCCN3CCOC3=O)c(-c3ccccc3Cl)n2)cc1	-	?	-	-	-	?
Cc1nn(-c2ccccc2)c2sc(C(=O)N(CC(=O)NC3CCCC3)Cc3ccco3)cc12	-	-	12µM	-	-	?
CCCOC(=O)c1ccc(Oc2cn[nH]c2-c2ccc(OC)cc2O)cc1	?	-	10µM	-	-	?
C[C@@H]1O[C@@H](Oc2c(-c3cc(O)c(O)c(O)c3)oc3cc(O)cc(O)c3c2=O)[C@H](O)[C@H](O)[C@H]1O	-	-	13µM	-	-	?
O=C(Nc1ccc(N2CCCCC2)c(Cl)c1)c1cccnc1	?	-	-	-	-	-
Cc1ccc(C2N=C(N)Nc3nc(=O)c4ccccc4n32)cc1 (centres undefined)	-	-	?	-	-	9.28µM
COc1cc(C2CC(=O)c3c([nH]c(C(=O)OCC4CCCCC4)c3C)C2)cc(OC)c1OC (centres undefined)	-	-	.	.	.	.
COc1ccc(S(=O)(=O)NCC(c2ccco2)S(=O)(=O)c2ccc(C)cc2)cc1F (centres undefined)	-	0.4µM	.	.	.	.
Cc1cc2nc3c(c(=O)n2[nH]1)CCCC3	-	-	12µM	-	-	-
Cc1c(C(=O)Nc2ccc(S(=O)(=O)N(C)C3CCN(C)CC3)cc2)oc2ccccc12	-	-	4.7µM	-	-	?
COc1ccc(NC(=O)CN(C)C(=O)c2ccc(-c3ccccc3Cl)o2)cc1	?	-	0.37µM	-	?	0.329µM
COc1ccc(CNC(=O)CS(=O)(=O)c2cccc3nsnc23)cc1	-	-	.	.	.	.
O=C(NCc1ccccc1)C1CCN(S(=O)(=O)c2ccc(N3CCCC3=O)cc2)CC1	-	-	?	-	-	14.7µM
Fc1ccccc1-c1ccc(/C=N/Nc2nc3ccccc3[nH]2)o1	?	-	?	-	-	0.928µM
COc1cc(OC)cc(-c2nc3nc(C)c(CCC(=O)Nc4ccc(C)cc4C)c(C)n3n2)c1	-	-	.	.	.	.
CC(=O)Nc1ccc(NC(=O)C2Cc3ccccc3N2C(=O)c2ccccc2)cc1 (centres undefined)	-	-	.	.	.	.
C[C@H](C(=O)O)c1cccc(Oc2ccccc2)c1	.	.	-	.	.	-
CCOC(=O)c1c(C)n(C)c2ccc(O)c(S(=O)(=O)c3ccccc3)c12	-	-	-	-	-	.
Oc1[nH]c(N=C2N=c3ccccc3=N2)c2ccccc12	-	-	-	-	-	2.3µM
O=C1c2[nH]nc(-c3ccccc3O)c2C(c2ccccc2)N1Cc1ccco1 (centres undefined)	-	-	11.7µM	-	-	?
Cc1ccc[n+](CC(=O)/C=C2\N(C)c3ccccc3C2(C)C)c1	-	-	?	-	-	0.37µM
COc1ccc(-n2nc(C(=O)NCC(=O)Nc3ccccn3)c3ccccc3c2=O)cc1Cl	-	-	-	-	-	9.3µM
